DT40 TDP1 no CPT: qHTS for Inhibitors of human tyrosyl-DNA phosphodiesterase 1 (TDP1): qHTS in cells in absence of CPT | DT40 Tdp1-/- hTDP1 cells, no CPT, ATP luminescence, 48 h | Potency, µM (series often up to 46.2 µM), without a hit: top-dose activity change, negative = growth inhibition, usual class: inhibitors | 420,000 compounds, 15% hits; note: % is set by controls: 0 for no effect and ±100 for the full control effect; nearly all actives have a fitted effect of over 55% in size
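A cellular qHTS used chicken DT40 cells lacking endogenous Tdp1 but carrying stably transfected human TDP1. Compounds were applied without camptothecin, and cell growth kinetics were judged by ATP-dependent luminescence after ≥48 hr.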
ClpP mod: qHTS Assay for Activators of ClpP | 340,000 compounds, 1.9% hits | ATP-dependent Clp protease proteolytic subunit (Bacillus subtilis (strain 168)), P80244 | Potency, µM (titrated, usually from 57.5 µM), inactives show at the highest dose activity change, negative = active | purified B. subtilis ClpP, FRET peptide cleavage, 20 min | AID 651965, 2013; active = well fitted falling curve with a large enough effect; inconclusive = small, poorly fitted or top-dose-only effect; inactive = no such curve, though single readings can be large or run the other way; note: the source files actives as falling curves though it sought activators and does not explain the sign; nearly all actives have a fitted effect of over 65% in size
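Buffer: 100 mM Tris/HCl pH8, 100 mM KCl, 0.05% low protease BSA, 2.5% glycerol, 0.01% Tween-20. ClpP 10 microg/mL final; 20 min RT; delta FRET normalized to ADEP and DMSO controls.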
TDP1 inh: TDP1 (human) enzyme inhibition | Potency, µM (doses to about 130 µM), for inactives: at the top dose activity change, negative = inhibition, hits mostly inhibitors | AID 485290 | Q9NUW8 | 350,000 compounds, 0.28% hits | recombinant TDP1, AlphaScreen DNA substrate cleavage; note: % is set by controls: 0 for no effect and ±100 for the full control effect; nearly all actives have a fitted effect of over 40% in size
Target sequence (Q9NUW8 whole entry, looked up): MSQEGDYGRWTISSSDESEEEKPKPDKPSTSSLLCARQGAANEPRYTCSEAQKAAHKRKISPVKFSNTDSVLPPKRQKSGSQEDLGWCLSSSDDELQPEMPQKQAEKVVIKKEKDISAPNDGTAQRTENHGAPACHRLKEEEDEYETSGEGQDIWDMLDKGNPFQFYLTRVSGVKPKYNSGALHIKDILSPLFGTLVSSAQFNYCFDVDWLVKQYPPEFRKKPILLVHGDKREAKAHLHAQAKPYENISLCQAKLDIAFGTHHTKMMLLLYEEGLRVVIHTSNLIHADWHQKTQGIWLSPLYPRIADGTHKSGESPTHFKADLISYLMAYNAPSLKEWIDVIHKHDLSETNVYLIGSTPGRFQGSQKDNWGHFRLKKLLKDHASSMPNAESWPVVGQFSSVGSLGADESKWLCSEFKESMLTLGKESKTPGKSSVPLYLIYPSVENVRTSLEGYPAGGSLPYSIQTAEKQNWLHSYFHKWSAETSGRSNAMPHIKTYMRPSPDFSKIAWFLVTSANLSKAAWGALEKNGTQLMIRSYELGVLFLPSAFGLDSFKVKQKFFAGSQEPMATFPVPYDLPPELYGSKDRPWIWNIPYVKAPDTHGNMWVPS
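E. coli-derived human Tdp1, 1 nM final. Cpd preinc 15 min RT; substrate 15 nM final, 5 min RT; AS bead mix 10 ug/ml final, 10 min RT. Signal loss = tyrosine-FITC cleavage. No-enzyme wells = max signal.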
DT40 TDP1 CPT: DT40-hTDP1 cell growth loss with CPT; chicken DT40 Tdp1-/-;hTDP1 cells + 20 nM CPT, ATP luminescence, 48 h; Potency, µM (titrated, usually from 46.2 µM), inactives show top-dose activity change, negative = growth inhibition, hits mostly inhibitors; 420,000 compounds, 12% hits; note: % is set by controls: 0 for no effect and ±100 for the full control effect; nearly all actives have a fitted effect of over 55% in size
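Chicken DT40 Tdp1-/- cells complemented with human TDP1, 400 cells/well, exposed to compounds plus 20 nM camptothecin for at least 48 h at 37 C; viability read as ATP content by CellTiter-Glo luminescence.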
The depositor's hits bear a star; [ ] = another dose, or the depositor's remark. This is a sample that favours compounds with a hit; in the whole collection about 17% have one here. Unless noted, calls come from the whole dose curve; as a rule, active = well fitted curve in the direction sought with a large enough effect; inconclusive = small, poorly fitted or top-dose-only effect, or another doubt; inactive = no such curve, though single readings can be large; an effect the other way counts as inactive or inconclusive. Potency is the fitted concentration of half-maximal effect.

What do the screens show for `Oc1ccc(F)c2cccnc12`?
DT40 TDP1 no CPT: 14.6µM*; TDP1 inh: 5.4%; DT40 TDP1 CPT: 13µM*

What do the screens show for `Cn1c(Cl)cnc1C1CC(=O)c2cc(Cl)ccc2O1` (configuration not stated)?
DT40 TDP1 no CPT: 2.59µM*; ClpP mod: 3.9%; TDP1 inh: 7.9%; DT40 TDP1 CPT: 4.11µM*

What do the screens show for `CCCOc1ccc(C(=O)N/N=C/c2c[nH]c3ccc(Br)cc23)cc1`?
DT40 TDP1 no CPT: inconclusive; DT40 TDP1 CPT: -23.9%

What do the screens show for `CS(=O)(=O)Nc1cccc(-c2cncnc2NCc2ccccc2)c1`?
DT40 TDP1 no CPT: 10.0%; DT40 TDP1 CPT: -3.0%

Results for CN(C)C(=O)c1ccc(-c2cc(NCc3ccccc3)ncn2)cc1 ?
DT40 TDP1 no CPT: 0.7%; DT40 TDP1 CPT: -4.0%

Results for CCCCN1C(Nc2ccccc2)=NC[C@@H]1CC(C)C ?
DT40 TDP1 no CPT: inconclusive; ClpP mod: -0.4%; TDP1 inh: -5.9%; DT40 TDP1 CPT: inconclusive

What do the screens show for `O=C(C[n+]1cccc(Cl)c1)c1ccc(F)cc1`?
DT40 TDP1 no CPT: -18.0%; ClpP mod: -2.4%; DT40 TDP1 CPT: -2.1%

Results for COC(=O)c1ccccc1NC(=O)NC1CCN(Cc2ccccc2)CC1 ?
DT40 TDP1 no CPT: inconclusive; ClpP mod: 28.2µM*; TDP1 inh: 3.3%; DT40 TDP1 CPT: inconclusive

Results for CC(C)Oc1ccc(C(=O)N(Cc2ccco2)c2ccccn2)cc1 ?
DT40 TDP1 no CPT: inconclusive; ClpP mod: 0.8%; TDP1 inh: 1.6%; DT40 TDP1 CPT: -25.6%

Results for CN(C)c1nc(N)nc(CSc2nnnn2-c2ccc(F)cc2)n1 ?
DT40 TDP1 no CPT: -23.6%; ClpP mod: 1.0%; TDP1 inh: 5.9%; DT40 TDP1 CPT: -34.7%

What do the screens show for `COc1ccc(C)cc1NC(=O)CSc1ncc2c(n1)-c1ccc(Cl)cc1N(Cc1ccccc1)S2(=O)=O`?
DT40 TDP1 no CPT: inconclusive; ClpP mod: -3.3%; TDP1 inh: 2.6%; DT40 TDP1 CPT: 9.2µM*

Results for CC(=O)Nc1cc(-c2ccc(F)cc2)cn2c(-c3ccc(S(C)(=O)=O)cc3)cnc12 ?
DT40 TDP1 no CPT: 16.4µM*; ClpP mod: 4.7%; DT40 TDP1 CPT: inconclusive

What do the screens show for `CCn1c(=O)n(CC)c2cc(NC(=O)C(C)c3ccccc3)c(Br)cc21` (configuration not stated)?
DT40 TDP1 no CPT: inconclusive; ClpP mod: -3.1%; DT40 TDP1 CPT: inconclusive

What do the screens show for `COc1ccc(OC)c(S(=O)(=O)Nc2cccc3ccccc23)c1`?
DT40 TDP1 no CPT: inconclusive; ClpP mod: -2.5%; DT40 TDP1 CPT: -13.7%

What do the screens show for `O=C(CCCl)Nc1nnc(SCC(=O)NC2CCCC2)s1`?
DT40 TDP1 no CPT: 3.26µM*; TDP1 inh: 10.0%; DT40 TDP1 CPT: 3.26µM*

Results for Cc1ccc(CNC(=O)CCCn2c(=O)c3ccccc3n(CC(=O)NCc3ccco3)c2=O)cc1 ?
DT40 TDP1 no CPT: -24.8%; ClpP mod: -2.1%; TDP1 inh: -2.5%; DT40 TDP1 CPT: -8.4%

What do the screens show for `COc1ccc2c(c1)CCc1cnc(-n3ncc(C(=O)NCC(C)(C)CN(C)C)c3C)nc1-2`?
DT40 TDP1 no CPT: inconclusive; DT40 TDP1 CPT: 4.9%[9.04 µM]

How did Cn1c(SCC2CCCO2)nnc1C1CCN(Cc2ccccc2O)CC1 (configuration not stated) do in these assays?
DT40 TDP1 no CPT: -4.8%; DT40 TDP1 CPT: 8.8%[9.04 µM]

Results for CCC(=O)N1CCCC1(C)C(=O)Nc1ccc(C)c(C)c1 (configuration not stated) ?
DT40 TDP1 no CPT: -0.5%; ClpP mod: 0.6%; DT40 TDP1 CPT: -24.3%

How did Cc1ccc(C)c(C(=O)CSc2nc3cc(C(=O)NC4CCCC4)ccc3c(=O)n2CC2CCCO2)c1 (configuration not stated) do in these assays?
DT40 TDP1 no CPT: 8.2µM*; ClpP mod: -0.3%; TDP1 inh: 5.3%; DT40 TDP1 CPT: 18.4µM*

How did O=C(CSc1ncnc2ccccc12)Nc1cccc(S(=O)(=O)N2CCCC2)c1 do in these assays?
DT40 TDP1 no CPT: inconclusive; TDP1 inh: 2.6%; DT40 TDP1 CPT: inconclusive

How did CC1CC2OC2/C=C\C=C/C(=O)Cc2c(Cl)c(O)cc(O)c2C(=O)O1 (configuration not stated) do in these assays?
TDP1 inh: 2.0%
